HIF-2a inh = inhibitors of HIF-2a. 786-0 RCC cells HIF-2a reporter, luciferase luminescence, overnight. inhibition, % at 18.8 µM. hit rate 0.72% among 360,000. AID 624352;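 active means inhibition of the luminescence signal of 40% or more relative to plate controls, in a single-dose primary screen at 18.75 µM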
KKLEB tox = CF airway cell cytotoxicity counter-screen; KKLEB CF airway cells viability, ATPlite luminescence, overnight; stronger effect = lower value; cells stimulated with P. aeruginosa culture filtrate; activity change (cytotoxicity), % at 5 µM; hit rate 0.36% among 360,000;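 active means corrected activity change at or below -50% at 5 µM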
EWS-Fli block = inhibitors of EWS/Fli oncoprotein transcriptional activity. A673 NR0B1-luciferase reporter, viability-normalised. inhibition, % at 12.6 µM. hit rate 0.67% among 350,000;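 active means mean inhibition of at least 50% after viability correction, with every replicate also passing that limit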;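 further: firefly luciferase signal divided by Alamar Blue viability fluorescence both relative to DMSO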
PAX8 inh HTS = lowers PAX8-driven luciferase in RMG-I cells | AID 652154 | hit rate 1.2% among 360,000 | RMG-I TPO-luciferase reporter, SteadyGlo, 24 h | inhibition, % at 12.6 µM;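 active means mean replicate inhibition at least 60% with every replicate also reaching 60%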;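 further: luciferase light reporting Pax8 driven TPO promoter activity; plate controls were median of neutral control wells for no effect and mitoxantrone controls for full effect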
CF NFkB inh = cystic fibrosis NF-kB activation inhibition; KKLEB NF-kB-GFP reporter, PAF-induced, GFP fluorescence overnight; inhibition, % at 5 µM; hit rate 0.86% among 360,000; AID 588850;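 active means at least 50% inhibition at 5 µM, scaled per plate between neutral and stimulator controls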;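 further: PAF is a Pseudomonas aeruginosa culture filtrate used as stimulus; plate controls were PAF-stimulated DMSO wells for no effect and unstimulated DMSO wells for full effect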
DNA binding = small molecule DNA binding by fluorescence polarization. AC35, µM (titrated, usually from 68 µM), without a hit: top-dose activity change, negative = DNA binding. salmon sperm DNA acridine orange fluorescence polarization. hit rate 2% among 640. shares compounds with EWS-Fli block;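 active means fitted curve reaches a 35% signal fall AC35 below twice the sample's top valid tested dose, actives reach about 48 µM in these data; inactive means the rest, including activity in the rising direction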;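 further: lower polarization ratio signals compound binding to DNA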
* hit, by the source's call; ? = inconclusive; / = no result given; ! = a repeat was not active. Most compounds without a hit are left out; they make up all but 2.1% or so of the library.

SMILES	HIF-2a inh	KKLEB tox	EWS-Fli block	PAX8 inh HTS	CF NFkB inh	DNA binding
CC1(C)c2ccccc2C(=O)c2ccccc21	-4.8	7.1	-16.6	4.9	0.8	/
CCN1/C(=C/C(C)=C/c2sc3ccccc3[n+]2CC)Sc2ccccc21	95.2*	-43.4	77.8*!	102.4*	6.0	2.21µM*
C[C@H]1CN([C@@H](C)CO)C(=O)Cc2cc(NS(=O)(=O)c3ccc(F)cc3)ccc2O[C@H]1CN(C)Cc1ccc2c(c1)OCO2	/	/	-1.1	-8.4	/	/
CCN(CC)C(=O)CN1C(=O)C(=O)c2ccccc21	4.6	-6.4	54.1*	30.5	15.7	-9.3%
CC1=NN(c2ccccc2)C(=O)/C1=C\C=C\c1ccccc1	87.3*	7.1	63.6*	-16.0	-2.3	7.0%
COc1ccc(C(CCNCc2ccc(OC(C)C)cc2)C(C)C)cc1 (stereo not given)	-1.6	-9.5	70.4*	0.3	2.3	-8.7%
O=c1[nH]c(/C=C2\C=Nc3ccccc32)c(O)n1Cc1ccccc1F	-31.1	-2.9	63.2*	54.7	-15.4	8.2%
COc1ccccc1NC(=O)N1CCCCN2[C@H](CO)[C@H](c3ccc(-c4ccccc4)cc3)[C@H]2C1	/	/	-7.1	43.8	/	/
CN(C)c1ccc(N=Nc2nc3ccccc3n2C)cc1	16.9	-82.3*	86.4*	89.7*	-18.9	-2.7%
O=C(Nc1ccncc1)c1c(F)c(F)c(F)c(F)c1F	23.1	-14.2	27.8	12.6	33.8	/
C[C@@H]1CCCCO[C@H](CN(C)Cc2ccc(C(=O)Nc3ccccc3N)cc2)[C@@H](C)CN([C@H](C)CO)C(=O)c2cc(NS(=O)(=O)c3ccc(Cl)cc3)ccc2O1	/	/	61.1*	38.4	/	-13.0%
O=C(NC1CCCCC1)C(c1ccc(F)cc1)N(Cc1ccco1)C(=O)Cn1nnc2ccccc21 (stereo not given)	1.6	11.8	/	/	-10.2	/
C[C@@H]1CN([C@@H](C)CO)C(=O)c2cc(NC(=O)Nc3ccccc3)ccc2O[C@@H]1CN(C)Cc1ccc(C(=O)Nc2ccccc2N)cc1	/	/	58.3*	-19.1	/	4.9%
C[C@@H]1CCCCO[C@@H](CN(C)Cc2ccc(C(=O)Nc3ccccc3N)cc2)[C@@H](C)CN([C@H](C)CO)C(=O)c2cc(NS(=O)(=O)c3ccccc3)ccc2O1	/	/	9.9	-2.5	/	/
Cc1ccc(S(=O)(=O)Nc2ccc3c(c2)C(=O)N([C@H](C)CO)C[C@@H](C)[C@@H](CN(C)Cc2ccc(C(=O)Nc4ccccc4N)cc2)O3)cc1	/	/	51.3*	5.3	/	-9.5%
C[C@@H]1CN([C@H](C)CO)C(=O)c2cc(NC(=O)c3ccccc3)ccc2O[C@@H](C)CCCCO[C@H]1CN(C)C(=O)Nc1cccc2ccccc12	/	/	69.1*	36.5	/	-8.4%
Cc1ccc(S(=O)(=O)Nc2ccc3c(c2)C(=O)N([C@H](C)CO)C[C@H](C)[C@@H](CN(C)Cc2ccc(C(F)(F)F)cc2)OCCCC[C@H](C)O3)cc1	/	/	68.9*	97.4*	/	-10.9%
COc1ccc2c3c([nH]c2c1)[C@@H](CO)N(C(=O)c1ccccc1)CC31CN(C(=O)Nc2cccc(F)c2)C1	/	/	4.3	/	/	/
COc1ccc(/C=C2\Oc3ccccc3C2=O)cc1	-39.2	-21.8	62.1*	-12.1	-24.7	-2.0%
O=C(c1cccs1)N1CCN=C1SCc1ccccc1	-25.0	-4.1	/	1.1	-9.0	/
CN1C/C(=C/c2ccsc2)C(=O)/C(=C/c2ccsc2)C1	46.8*	7.5	61.5*	8.2	-38.6	-12.7%
COc1ccc(CNC(=O)/C=C/c2ccc(S(=O)(=O)NCc3ccco3)cc2)cc1OC	10.4	-5.7	/	28.2	3.1	/
COc1ccc(NC(=O)N(C)C[C@H]2OCCCC[C@@H](C)Oc3ccc(NS(=O)(=O)c4cccs4)cc3C(=O)N([C@@H](C)CO)C[C@H]2C)cc1	/	/	5.6	/	/	/
C[C@H](O)C#Cc1cnc2c(c1)C(=O)N([C@@H](C)CO)C[C@@H](C)[C@H](CN(C)C(=O)c1ccccc1F)O2	/	/	-5.4	/	/	/
COc1ccccc1C(CCNCc1ccc(N(C)C)cc1)c1ccc(OC(C)C)cc1 (stereo not given)	2.2	-1.2	60.5*	38.0	0.4	5.3%
SMILES	HIF-2a inh	KKLEB tox	EWS-Fli block	PAX8 inh HTS	CF NFkB inh	DNA binding
CS(=O)(=O)Nc1ccc2c(c1)[C@H]1C[C@@H](CC(=O)NCc3ccc(Cl)cc3)O[C@H](CO)[C@H]1O2	/	/	1.4	6.6	/	/
CC(C)NC(=O)N1CC2(C1)[C@H](c1ccccc1)[C@@H](CO)N2C(=O)c1ccccn1	/	/	5.6	-7.7	/	/
CCN1CCS/C1=C\C=C\C1=[N+](CC)CCS1	21.6	1.4	52.7*	76.1*	31.0	-1.2%
Cc1ccc(S(=O)(=O)Nc2ccc3c(c2)C(=O)N([C@@H](C)CO)C[C@H](C)[C@@H](CN(C)Cc2ccc(C(F)(F)F)cc2)OCCCC[C@@H](C)O3)cc1	/	/	54.7*	96.6*	/	13.2%
C[C@@H]1CN([C@@H](C)CO)S(=O)(=O)c2ccc(C#Cc3ccncc3)cc2O[C@H]1CN(C)S(=O)(=O)c1ccccc1	/	/	72.6*	/	/	5.8%
CC(C)(C)C(=O)Nc1ccc(N=Nc2ccccc2)cc1	-2.2	-38.6	59.2*	-37.1	-15.5	-4.8%
O=C(N/N=C/c1ccc(O)cc1O)c1ccncc1	6.5	-8.4	27.0	40.7	8.0	/
COc1cccc(S(=O)(=O)Nc2ccc3c(c2)[C@@H]2C[C@H](CC(=O)NCC(F)(F)F)O[C@@H](CO)[C@@H]2O3)c1	/	/	0.9	4.8	/	/
Cc1ccc(C(C)C)c(OCc2ccc(C(=O)N/N=C/c3ccc(O)cc3O)cc2)c1	71.5*	-9.7	62.8*	?	13.5	12.7%
COc1c(Cl)cc(Cl)cc1C(=O)Nc1ccc(C(=O)O)cc1	9.9	5.0	/	2.9	-0.7	/
O=C1Nc2cc(C(=O)NCCN3CCCCCC3)ccc2S/C1=C\c1ccccc1	3.6	-4.0	59.6*	19.9	19.0	-1.3%
COc1ccc(NC(=O)N2CCCCN3[C@H](CO)[C@H](c4ccc(C#CCC(C)C)cc4)[C@H]3C2)cc1	/	/	72.6*	31.4	/	-2.2%
Cc1ccsc1C(=O)OCC(=O)c1cc(C)n(C)c1C	-143.2	3.9	62.8*	47.6	-6.0	-10.6%
COc1ccc(/C=C2/NC(=O)N(CC(=O)Nc3cccc(C)c3)C2=O)cc1O	8.0	-10.3	62.3*	8.2	13.6	-6.3%
O=C(O)c1ccccc1C(=O)Nc1ccc(Oc2cccc3ccccc23)cc1	78.3*	19.8	85.7*	26.1	7.1	-8.5%
CO[C@@H]1CN(C)C(=O)c2cc(NC(=O)NC3CCCCC3)ccc2OC[C@@H](C)N(C)C[C@H]1C	/	/	4.1	-1.2	/	/
C[C@@H]1CN([C@H](C)CO)C(=O)c2cc(NC(=O)C3CCCCC3)ccc2O[C@@H](C)CCCCO[C@H]1CN(C)S(=O)(=O)c1cn(C)cn1	/	/	1.2	-0.3	/	/
O=C(Nc1ccccc1)N1C[C@@H]2[C@H](c3ccccc31)[C@H](CO)N2Cc1cocn1	/	/	-21.7	-52.3	/	/

High-throughput results (PubChem BioAssay)
